Laboratory results: PubChem BioAssay (NCI)
The panel holds about 83,000 compounds, 20% with a hit somewhere; the sample as a whole holds those more often.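 In brief: 96-well plates, 48 h treatment, single concentration, percent growth endpoint.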 The source made the active and inactive calls. How the source made its calls: active means growth percent below 10; inactive means the rest.

What was measured:
Assay in all cases: NCI-60 one-dose screen, 48 h (100 = growth as untreated, 0 = no growth, -100 = all killed)
Settings in all cases: 10 µM unless noted
[1] = test system: DU-145 prostate
[2] = test system: K-562 leukemia
[3] = test system: MALME-3M melanoma
[4] = test system: MDA-MB-231 breast
[5] = test system: RXF 393 renal
[6] = test system: SF-268 CNS
[7] = test system: SF-295 CNS
[8] = test system: SF-539 CNS
[9] = test system: UACC-257 melanoma
[10] = test system: M14 melanoma
[11] = test system: HCT-15 colon
[12] = test system: HT29 colon
[13] = test system: SNB-75 CNS
[14] = test system: SNB-19 CNS
[15] = test system: U251 CNS
[16] = test system: PC-3 prostate
[17] = test system: SK-MEL-5 melanoma
[18] = test system: UACC-62 melanoma
[19] = test system: LOX IMVI melanoma
[20] = test system: SK-MEL-28 melanoma

Measured: growth

COc1cccc(Cc2nn3cc(-c4ccccc4)nc3s2)c1
inactive: [1] 94.4% | [2] 27.7% | [3] 96.2% | [4] 78.9% | [5] 117% | [6] 89.2% | [7] 103% | [8] 102% | [9] 89.7% | [10] 84.1% | [11] 76.9% | [12] 54.6% | [13] 99.7% | [14] 102% | [15] 99.1% | [16] 96.5% | [17] 93.9% | [18] 91.1% | [19] 51.5% | [20] 113%

CSc1ncccc1C(=O)OCC(=O)Nc1oc(C)c2c(C)n[nH]c(=O)c12
inactive: [1] 103% | [2] 87.8% | [3] 106% | [4] 109% | [5] 92.1% | [6] 105% | [7] 95% | [8] 99.7% | [9] 103% | [10] 110% | [11] 103% | [12] 116% | [13] 85.3% | [14] 101% | [15] 102% | [16] 84.8% | [17] 103% | [18] 94.4% | [19] 94.5% | [20] 109%

CCCC1CCC(O)(C(C)(O)C(=O)NC2C(=O)N3NCCCC3C(=O)N(O)C(C)C(=O)N3NCCCC3C(=O)N3NCC(O)CC3C(=O)NC(C)C(=O)OC2C(C)C)OC1CC (stereo not given)
active: [1] -99% | [2] -61.6% | [3] -71.7% | [4] -66.3% | [5] -54.3% | [6] -82.1% | [7] -85.3% | [8] -95.1% | [9] -83.3% | [10] -60.9% | [11] -64.1% | [12] -55.6% | [13] -83% | [14] -81.5% | [15] -74.2% | [16] -86% | [17] -97.3% | [18] -71.8% | [19] -72.9% | [20] -99.3%

C(=N/Nc1ncnc2nc[nH]c12)/c1ccccn1
inactive: [1] 32.1% | [2] 24.8% | [3] 46.4% | [4] 53.7% | [5] 66.8% | [6] 26.6% | [7] 20.1% | [8] 20.6% | [9] 51.5% | [10] 14.2% | [11] 35.4% | [12] 58.8% | [13] 75.5% | [14] 53.8% | [15] 32.6% | [16] 31% | [17] 16.9% | [18] 27% | [19] 19.1% | [20] 49.1%

O=C(CSc1nccc(Nc2ccc(S(=O)(=O)Nc3nccs3)cc2)n1)c1ccc(C(F)(F)F)cc1
inactive: [1] 114% | [2] 114% | [3] 102% | [4] 120% | [5] 95.5% | [6] 110% | [7] 96.7% | [8] 95.7% | [9] 99.3% | [10] 100% | [11] 103% | [12] 106% | [13] 91.5% | [14] 93.2% | [15] 86.6% | [16] 93.2% | [17] 95.1% | [18] 93.2% | [19] 99.2% | [20] 108%

Cc1nc2ccccc2c(/C=C/c2ccccc2)c1C(=O)/C=C/c1ccc(C(F)(F)F)cc1
active: [1] -88.7% | [2] 1.82% | [3] -61.4% | [4] -43.7% | [5] -81.7% | [6] -6.77% | [7] -74.2% | [8] -84.9% | [9] -21.9% | [10] -31.3% | [11] -19.9% | [12] 5.76% | [13] -5.13% | [14] -64.9% | [15] -62.1% | [16] -28% | [17] -78.9% | [18] -51.6% | [19] -87.4% | [20] -67%

Cc1cccc2c3c(sc12)C(c1ccc(Cl)cc1)C(C#N)=C(/N=C/c1ccc(Cl)cc1)O3 (stereo not given)
inactive: [1] 20.1% | [3] 56.6% | [4] 28.5% | [6] 44.6% | [9] 65.1% | [14] 23.7% | [15] 24.4% | [16] 11% | [17] 26.4% | [18] 13.1% | [19] 20.9% | [20] 58.1%
active: [2] 8.84% | [5] -15.3% | [7] 1.19% | [8] -13.7% | [10] 4.4% | [11] 8.99% | [12] 6.06% | [13] -3.88%

CS(=O)(=O)N(c1cc(-c2ccc3ncnc(Nc4ccc(F)c(Cl)c4)c3c2)cnc1Cl)S(C)(=O)=O
inactive: [1] 47.3% | [2] 50.5% | [4] 44.3% | [6] 32.3% | [7] 34% | [8] 39.9% | [9] 38.8% | [10] 43.6% | [11] 29.5% | [12] 31.5% | [14] 50% | [15] 38.2% | [16] 34.8% | [17] 31.3% | [18] 10.3% | [19] 32.2% | [20] 23.5%
active: [3] 9.57% | [5] -6.35% | [13] -4.86%
